Measured values reported in PubChem BioAssay AID1974 (The Scripps Research Institute Molecular Screening Center, 2009).
In all, about 300,000 compounds went through this assay and about 3,200 (1.1%) were called active. This excerpt belongs to a sample that is enriched for actives. Unmarked numbers belong to inactive results.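 Rule for the calls: active = inhibition above the campaign mean inhibition plus 3 SD (cut at about 35% in these data); inactive = the rest.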

biological target: Glutathione S-transferase omega-1 (Homo sapiens) (UniProt P78417); assay: human GSTO1 enzyme inhibition – biochemical, fluorescence polarization, counter-screen for RBBP9 inhibitor project, primary screen (AID 1974); conditions: recombinant GSTO1, activity-based probe fluorescence polarization; at 5.96 µM; active compounds read high;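 note: 0% = GSTO1-1 with DMSO and 100% = wells lacking GSTO1-1 enzyme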
Sequence (P78417 whole entry, looked up): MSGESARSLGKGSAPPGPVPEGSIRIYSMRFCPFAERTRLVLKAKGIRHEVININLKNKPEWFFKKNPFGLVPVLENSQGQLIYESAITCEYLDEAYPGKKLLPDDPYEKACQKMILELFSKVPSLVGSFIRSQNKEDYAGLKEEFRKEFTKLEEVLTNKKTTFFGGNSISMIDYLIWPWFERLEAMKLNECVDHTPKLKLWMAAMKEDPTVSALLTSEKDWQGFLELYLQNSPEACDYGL

Row | Compound | inhibition
1 | O=C(O)COc1ccccc1/C=C1\C(=O)NC(=O)N(CCC2=CCCCC2)C1=O | 41.1% (active)
2 | CCN(CC)CCOC(=O)c1cc2cc(COC)ccc2o1 | 0.13%
3 | CCOC(=O)c1c(N)n(CCN2CCOCC2)c2nc3ccccc3nc12 | -0.71%
4 | Cc1ccc(N2C(=O)NC(=O)C(CCc3ccncc3)(Cc3cccc(Cl)c3Cl)C2=O)cc1 (stereo not given) | -2.83%
5 | CCNc1nc2[nH]c(=O)c3c(c2s1)OC(N)=C(C#N)C3c1cccs1 (stereo not given) | 40.5% (active)
6 | O=C1NC(=O)N(Cc2ccco2)C(=O)/C1=C\c1cccn1CCOc1ccccc1 | 18.6%
7 | O=C1NC(=O)N(c2ccccc2)C(=O)/C1=C/c1ccc([N+](=O)[O-])s1 | 38.7% (active)
8 | N#CC1=C(N)Oc2c(c(=O)oc3ccccc23)C1c1ccccc1OC(=O)c1cccs1 (stereo not given) | -8.89%
9 | CCN1c2nc3c(C)cccn3c(=O)c2CC2(C(=O)N(C)C(=O)N(C)C2=O)C1C (stereo not given) | -4.29%
10 | Cc1ccc(-n2c(-c3ccc([N+](=O)[O-])cc3)nc3ccccc3c2=O)cc1 | 5.91%
11 | COc1cc(Cn2c(N)c(C(=O)NCc3ccco3)c3nc4ccccc4nc32)cc(OC)c1OC | -1.75%
12 | CCCCCCN=C(CC)c1c(O)n(CCCC)c(=O)[nH]c1=O | -0.65%
13 | O=c1c2ccccc2nc(/C=C/c2ccco2)n1-c1ccccc1O | -8.4%
14 | Cc1cccc(N2C(=O)NC(=O)/C(=C\c3cnn(-c4ccccc4)c3)C2=O)c1 | -2.05%
15 | O=C1NC(=O)N(CCc2ccc(F)cc2)C(=O)/C1=C/C=C/c1ccccc1 | -7.53%
16 | CCOC(=O)c1c(N)n(Cc2ccccc2)c2nc3ccccc3nc12 | 77.2% (active)
17 | CC(=O)Nc1ccccc1C(=O)OCC(=O)c1cccc2ccccc12 | -2.14%
18 | COc1cccc(N2C(=O)NC(=O)/C(=C\c3cn(C)c4ccccc34)C2=O)c1 | -0.1%
19 | COc1cc2nc(N3CCN(C(=O)[C@@H]4CCCO4)CC3)nc(N)c2cc1OC | 3.62%
20 | Cc1cc(C)cc(NC(=S)NC2CC3CCCC(C2)N3Cc2cccs2)c1 (stereo not given) | 0.82%
